From PubChem BioAssay AID1159580 (chemical genetic matrix, 2015)
The whole screen tested about 5,500 compounds, of which about 2,000 (36%) were called active. Not shown: some 18% with an inconclusive outcome. Some of the results follow. Values without a mark were called inactive. Cut-off read from the data, not from the text of the source: active = normalized growth mostly below about 0.91 (no sharp cut-off); inconclusive = no clear call, values can overlap the other calls; inactive = mostly above about 0.92.

Experiment: chemical genetic growth profiling, strain panel (AID 1159580);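 note: tested at 20 µM; growth read once vehicle control cultures reached saturation at 30 °C; 1 = growth at the plate median or of vehicle wells; lower values mean less growth of the strain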
Conditions: S. cerevisiae deletion strains, growth OD

With CC1(C)C2CC[C@]3(C)C(C(=O)C=C4[C@@H]5C[C@@](C)(C(=O)O)CC[C@]5(C)CC[C@]43C)[C@@]2(C)CC[C@@H]1O (stereo partly drawn) the normalized growth (locus YKL009W, strain mrt4, hits give low values) was 0.864 (active), the normalized growth (locus YKL068W, hits give low values) was 1.08 [resistant] (active) and the normalized growth (locus YKL085W, strain MDH1 (second series), hits give low values) was 1.07 [resistant] (active). For the same molecule, the normalized growth (locus YKL085W, strain MDH1, hits give low values) was 1.07 [resistant] (active), the normalized growth (locus YKL160W, strain elf1, hits give low values) was 1.01 and the normalized growth (locus YKL190W, strain CNB1, hits give low values) was 1.08. For the same molecule, the normalized growth (locus YKR001C, strain vps1, hits give low values) was 0.992, the normalized growth (locus YKR026C, strain gcn3, hits give low values) was 1.02 and the normalized growth (locus YKR091W, strain srl3, hits give low values) was 1.01. It also gave a normalized growth (locus YLL001W, strain dnm1, hits give low values) of 0.952, a normalized growth (locus YLL026W, hits give low values) of 1.01 and a normalized growth (locus YLL041C, strain sdh2, hits give low values) of 1.03. For the same molecule, the normalized growth (locus YLR027C, strain aat2, hits give low values) was 1, the normalized growth (locus YLR039C, strain RIC1, hits give low values) was 1.03 and the normalized growth (locus YLR058C, strain SHM2, hits give low values) was 1.01. It also gave a normalized growth (locus YLR102C, strain apc9, hits give low values) of 1.03, a normalized growth (locus YLR113W, strain HOG1, hits give low values) of 0.974 and a normalized growth (locus YLR221C, strain rsa3, hits give low values) of 0.918. The normalized growth (locus YLR258W, strain gsy2, hits give low values) was 1, the normalized growth (locus YLR262C, strain YPT6 (second series), hits give low values) was 0.88 and the normalized growth (locus YLR262C, strain YPT6, hits give low values) was 0.933. It also gave a normalized growth (locus YLR268W, strain sec22, hits give low values) of 0.953, a normalized growth (locus YLR320W, strain mms22, hits give low values) of 0.941 and a normalized growth (locus YLR330W, strain CHS5, hits give low values) of 1.06. For the same molecule, the normalized growth (locus YLR342W, strain FKS1 (second series), hits give low values) was 0.977, the normalized growth (locus YLR342W, strain FKS1, hits give low values) was 0.961 and the normalized growth (locus YLR357W, strain rsc2, hits give low values) was 1.08. The normalized growth (locus YLR370C, strain arc18, hits give low values) was 1.04, the normalized growth (locus YLR371W, strain rom2, hits give low values) was 1.04 and the normalized growth (locus YLR384C, strain iki3, hits give low values) was 1.03. It also gave a normalized growth (locus YLR418C, strain cdc73, hits give low values) of 0.991, a normalized growth (locus YML016C, strain PPZ1, hits give low values) of 1.05 and a normalized growth (locus YML032C, strain rad52, hits give low values) of 0.973. For the same molecule, the normalized growth (locus YML120C, strain ndi1, hits give low values) was 0.933, the normalized growth (locus YML124C, strain tub3, hits give low values) was 1.03 and the normalized growth (locus YMR058W, strain fet3, hits give low values) was 0.983. The normalized growth (locus YMR078C, strain ctf18, hits give low values) was 1.04, the normalized growth (locus YMR125W, strain sto1, hits give low values) was 1.12 [resistant] (active) and the normalized growth (locus YMR129W, hits give low values) was 1.02. For the same molecule, the normalized growth (locus YMR205C, strain PFK2, hits give low values) was 0.99, the normalized growth (locus YMR223W, strain ubp8, hits give low values) was 0.978 and the normalized growth (locus YMR231W, strain pep5, hits give low values) was 0.99. For the same molecule, the normalized growth (locus YMR307W, strain GAS1, hits give low values) was 0.902, the normalized growth (locus YNL067W, strain RPL9B, hits give low values) was 0.987 and the normalized growth (locus YNL071W, strain lat1, hits give low values) was 0.996. The normalized growth (locus YNL128W, strain TEP1, hits give low values) was 1.05, the normalized growth (locus YNL153C, strain GIM3, hits give low values) was 0.982 and the normalized growth (locus YNL183C, strain NPR1, hits give low values) was 0.933. It also gave a normalized growth (locus YNL209W, strain ssb2, hits give low values) of 1.03, a normalized growth (locus YNL233W, strain BNI4, hits give low values) of 0.992 and a normalized growth (locus YNL248C, strain rpa49, hits give low values) of 1.01. The normalized growth (locus YNL250W, strain rad50, hits give low values) was 0.998, the normalized growth (locus YNL271C, strain bni1, hits give low values) was 0.994 and the normalized growth (locus YNL298W, strain CLA4, hits give low values) was 0.942. It also gave a normalized growth (locus YNL307C, strain MCK1, hits give low values) of 1.03, a normalized growth (locus YNL322C, strain KRE1 (second series), hits give low values) of 0.982 and a normalized growth (locus YNL322C, strain KRE1, hits give low values) of 1.05. The normalized growth (locus YNR049C, strain mso1, hits give low values) was 1.03, the normalized growth (locus YNR052C, strain pop2, hits give low values) was 0.955 and the normalized growth (locus YOL006C, strain TOP1, hits give low values) was 0.968. The normalized growth (locus YOL012C, strain htz1) was 1.55, the normalized growth (locus YOL147C, strain pex11, hits give low values) was 1.03 and the normalized growth (locus YOR001W, strain rrp6, hits give low values) was 0.886 (active). For the same molecule, the normalized growth (locus YOR061W, strain CKA2, hits give low values) was 1.04, the normalized growth (locus YOR069W, strain VPS5, hits give low values) was 1.05 and the normalized growth (locus YOR070C, strain gyp1, hits give low values) was 1.01. For the same molecule, the normalized growth (locus YOR080W, strain dia2, hits give low values) was 1, the normalized growth (locus YOR083W, strain WHI5, hits give low values) was 0.922 and the normalized growth (locus YOR106W, strain vam3, hits give low values) was 0.925. The normalized growth (locus YOR136W, strain idh2, hits give low values) was 1.01, the normalized growth (locus YOR144C, strain elg1, hits give low values) was 1.02 and the normalized growth (locus YOR184W, strain ser1, hits give low values) was 0.857 (active). For the same molecule, the normalized growth (locus YOR231W, strain MKK1, hits give low values) was 0.966, the normalized growth (locus YOR265W, strain rbl2, hits give low values) was 1 and the normalized growth (locus YOR270C, strain vph1, hits give low values) was 0.918. The normalized growth (locus YOR290C, strain snf2, hits give low values) was 0.989, the normalized growth (locus YOR316C, strain cot1, hits give low values) was 1.03 and the normalized growth (locus YPL051W, strain arl3, hits give low values) was 1.02. The normalized growth (locus YPL055C, strain LGE1, hits give low values) was 1.06, the normalized growth (locus YPL078C, strain atp4, hits give low values) was 1.02 and the normalized growth (locus YPL106C, strain sse1, hits give low values) was 1.13. It also gave a normalized growth (locus YPL240C, strain hsp82, hits give low values) of 1.01, a normalized growth (locus YPL256C, strain CLN2, hits give low values) of 1.05 and a normalized growth (locus YPR119W, strain clb2, hits give low values) of 1.03. The normalized growth (locus YPR141C, strain kar3, hits give low values) was 1.05, the normalized growth (locus YPR163C, strain tif3, hits give low values) was 1.03 and the normalized growth (locus YPR167C, strain met16, hits give low values) was 1.02. The normalized growth (strain wtn01, hits give low values) was 0.966.
